Source: PubChem
Shown are actives, neighbours in structure and some others; about 3.4% of the full set was active somewhere.
Luciferase inh: firefly luciferase inhibition; P08659; purified firefly luciferase, luminescence, 8 min; Potency, µM (series often up to 57.1 µM), for the others: at the highest dose activity change, negative = inhibition, usual class: inhibitors; hit rate 2.2% among 72,000; active = well fitted inhibition curve with a large enough effect; inconclusive = small, poorly fitted or top-dose-only effect; also: % is scaled to controls: 0 for no effect and ±100 for the full control effect; nearly all actives have a fitted effect of over 40% in size
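Luminescence read-out after 8 min at room temperature; enzyme reaction used luciferin plus 10 uM ATP (linear range) in imidazole buffer pH 7.2 with KCl, MgCl2, Tween 20 and BSA. Each sample was run as a titration.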
PK Bst: pyruvate kinase (B. stearothermophilus) modulation. purified pyruvate kinase, luminescence ATP production; ribose 5-phosphate activator present at AC10. Potency, µM. hit rate 1.2% among 51,000. AID 361; in the data active = potency below about 11 µM; inconclusive = mostly about 12 µM to 25 µM;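 the screen sought inhibitors and activators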;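 also: scaled between full activation by ribose 5 phosphate and full inhibition by luteolin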
GBA activity: human lysosomal glucosylceramidase modulation. hit rate 1.1% among 48,000. Potency, µM. purified enzyme, resorufin glucoside fluorescence (screen aimed at inhibitors), 20 min. P04062; in the data active = potency below about 15 µM; inconclusive = mostly about 16 µM to 33 µM;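 also: the screen sought inhibitors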
Target sequence (P04062 whole entry, looked up): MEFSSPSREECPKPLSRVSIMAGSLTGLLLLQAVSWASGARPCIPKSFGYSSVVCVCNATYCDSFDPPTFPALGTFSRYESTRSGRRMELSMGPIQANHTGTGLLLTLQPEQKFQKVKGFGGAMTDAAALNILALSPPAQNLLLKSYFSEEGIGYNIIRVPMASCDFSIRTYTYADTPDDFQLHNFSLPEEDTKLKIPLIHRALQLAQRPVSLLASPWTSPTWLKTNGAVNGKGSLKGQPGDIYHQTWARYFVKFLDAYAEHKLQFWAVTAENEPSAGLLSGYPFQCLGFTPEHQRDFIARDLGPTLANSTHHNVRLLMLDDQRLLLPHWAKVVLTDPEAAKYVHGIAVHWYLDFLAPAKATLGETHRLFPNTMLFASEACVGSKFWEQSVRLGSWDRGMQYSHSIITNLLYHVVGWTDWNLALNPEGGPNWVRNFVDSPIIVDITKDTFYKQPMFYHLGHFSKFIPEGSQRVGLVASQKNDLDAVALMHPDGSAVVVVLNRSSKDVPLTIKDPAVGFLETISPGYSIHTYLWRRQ
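Normal human glucocerebrosidase (0.2 nM final) was assayed with resorufin β-D-glucopyranoside (30 uM final) in 50mM citric acid/KH2PO4, 10mM sodium taurocholate, 0.01% tween-20, pH 5.9. Compounds were titrated; fluorescence (Ex 548, Em 600) read after 20 min at RT.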
Numbers without * were called inactive; i = inactive; ? = inconclusive; . = not tested or not shown; [ ] = dose if it differs, or a comment. Potency is read from the fitted curve at half-maximal effect.

SMILES	Luciferase inh	PK Bst	GBA activity
Cc1ccc(C=Nc2ccc(N(C)C)cc2)o1	3.16µM*	.	.
Cc1cc(N2CCCCC2)n2ncc(-c3ccccc3)c2n1	3.98µM*	3.43*	?
Cc1ccc2c(CC(=O)OCc3csc(C)n3)coc2c1	-1.1%	>57	>76.9
Cc1ccc(N(Cc2ccccc2)Cc2ccccc2)cc1	2.1%[11.4 µM]	.	.
Cc1cc(C)c2c(=O)n(CC(=O)N3CCC(Cc4ccccc4)CC3)sc2n1	-26.8%	.	.
CCCCc1ccc(-c2ccc(C)cc2O)nc1	10µM*	9.8*	>76.9
CC1=C(/C=C\C(=O)O)C(C)(C)CCC1	1.4%[11.4 µM]	.	.
O=C(Nc1nc2ccccc2[nH]1)c1ccc(F)cc1	3.16µM*	3.11*	>76.9
Cc1noc(C)c1C(=O)N1CCC2(CC1)CN(c1cccc(-c3ccccc3)c1)C2	0.8%[11.4 µM]	.	.
O=C(N1CCOCC1)N1CCN(c2nc(-c3ccc(F)cc3)cs2)CC1	15.8µM*	i	>76.9
CCNc1ncc2nc(-c3ccc(OC)cc3)c(=O)n(CCC#N)c2n1	1.0%[11.4 µM]	.	.
COc1ccc(NC(=O)N2CCCC3(CCN(S(C)(=O)=O)CC3)C2)cc1	0.4%[11.4 µM]	.	.
CN(C)S(=O)(=O)c1ccc(NC(=O)c2ccccn2)cc1	?	.	>76.9
COC(=O)Cc1c(C)nc2nc(-c3cccnc3)[nH]n2c1=O	-10.3%	>57	>76.9
CSc1nc2sc3c(c2c2nnnn12)CCCC3	0.0%[25.5 µM]	>25.6	.
Cc1c(C(=O)NN2CCCCC2)nn(-c2ccc(Cl)cc2Cl)c1-c1ccc(I)cc1	-1.4%	.	.
COc1cccc2sc(Nc3nnc(-c4cccs4)o3)nc12	15.8µM*	>57	?
Cc1cccc(N(C)S(=O)(=O)c2ccc3[nH]c(=O)c(=O)[nH]c3c2)c1	4.2%	.	10.9*
COCOc1ccc(Br)cc1C(=O)[C@H]1O[C@H]1c1cccc(OC)c1	1.8%[11.4 µM]	.	.
CN(C(=O)C1CCN(S(=O)(=O)c2cccs2)CC1)C1CCCCC1	2.6%	>57	12.6*
O=C(O)c1cc(NCc2cccs2)ccc1N1CCOCC1	2.0%	>57	>76.9
O=C(Nc1ccc(-c2cn3ccsc3n2)cc1)C1CCCC1	2.51µM*	2.43*	?
c1ccc(C2Nc3ccccc3-c3nc4ccccc4n32)nc1 (configuration not stated)	3.98µM*	?	.
CN(C)CCN1C(=O)CC[C@]2(C)C1=CC[C@@H]1[C@@H]2CC[C@]2(C)[C@H]1CC[C@]2(C)O	2.1%[11.4 µM]	.	.
CCc1ccc(CNc2ccc(N3CCN(C(C)=O)CC3)cc2)cc1	-0.5%	>57	12.4*
SMILES	Luciferase inh	PK Bst	GBA activity
COc1nc(-c2ccccc2)ccc1-c1noc(-c2ccccc2F)n1	1.7%	>57	3.75*
C/C(CCC(=O)OC[C@@H]1O[C@H](C#Cc2ccccc2)C=C[C@@H]1Oc1ccc(C)cc1)=N/OC[C@@H](O)[C@H]1O[C@H]2OC(C)(C)O[C@H]2[C@@H]1O	2.0%[11.4 µM]	.	.
Cc1cc(NC(=O)c2ccc3nc(-c4ccccc4)c(-c4ccccc4)nc3c2)no1	1.8%	>57	14*
Cc1ccc(S(=O)(=O)Nc2cccc(-c3cn4ccsc4n3)c2)cc1	-2.8%	>57	.
Cc1cc(-c2csc(NC(=O)c3ccc(=O)n(C)n3)n2)c(C)n1CC1CCCO1 (configuration not stated)	-0.9%	9.1*	.
Cc1cc(NC(=O)c2ccccc2F)n(-c2nc3ccccc3[nH]2)n1	-1.0%	>57	>76.9
Cc1ccc(CNc2ccc(O)cc2)cc1	.	>57	i
Cc1cc(-c2ccc(N=Nc3ccc4c(S(=O)(=O)O)cc(S(=O)(=O)O)c(N)c4c3O)c(C)c2)ccc1N=Nc1ccc2c(S(=O)(=O)O)cc(S(=O)(=O)O)c(N)c2c1O	31.6µM*	.	.
Cc1ccc2nc(-c3ccccn3)oc2c1	7.94µM*	6.9*	>76.9
COc1ccc(-n2ncc3c(NCCCN4CCOCC4)ncnc32)cc1	-29.1%	.	i
c1ccc(-c2nc3cc(Oc4ccc5oc(-c6ccccn6)nc5c4)ccc3o2)nc1	-6.5%	>57	>76.9
N#Cc1ccccc1NC(=O)c1ccccc1OCC(=O)NCc1ccco1	3.7%	>57	>76.9
N#CC1=C(SCC(=O)NC2CC2)NC(=O)C(C#N)C12CCCCC2 (configuration not stated)	4.0%	>57	>76.9
Clc1ccc2[nH]c3c(c2c1)CCc1cn[nH]c1-3	-9.5%	.	.
COc1cc(/C=N/O)ccc1OCc1ccc(C(=O)O)cc1	0.316µM*	0.388*	.
Cc1cc(C)n(-c2ccc(C(=O)Nc3ccccn3)cc2)n1	12.6µM*	i	>76.9
c1cc(NC2CC2)nc(-c2ccoc2)n1	1.3%[2.29 µM]	.	.
CCOC(=O)CSc1nc2cc(OCC)ccc2cc1C#N	-1.9%	>57	>76.9
CCOCC(=O)Nc1nc2ccc(C)cc2s1	25.1µM*	.	>76.9
COc1ccccc1-c1ccc2ncnc(NC3CCNCC3)c2c1	1.6%[2.29 µM]	.	.
Cc1nc(NCc2ccccn2)c2ccccc2n1	-4.6%	>57	>76.9
CN(C)c1ncc2nc(-c3ccc(Cl)cc3)c(=O)n(-c3ccccc3)c2n1	0.4%[11.4 µM]	.	.
Cc1cccc(Nc2nc(N)nc(CN3CCN(Cc4ccc5c(c4)OCO5)CC3)n2)c1	-2.8%	>57	9.79*
COc1ccc(S(=O)(=O)N2CCN(c3cc(-c4ccccc4)nc4ncnn34)CC2)cc1	-0.2%	>57	>76.9
O=C(Oc1cccc2cccnc12)c1ccc2c(c1)OCCO2	1.9%	10.5*	>76.9
SMILES	Luciferase inh	PK Bst	GBA activity
CCOC(=O)N1CCN(C(=O)Nc2ccc(Cl)cc2)CC1	-2.1%	>57	>76.9
COc1ccc(CCNC[C@H](O)c2ccc(O)cc2)cc1OC	-0.5%	.	.
Fc1ccc(Nc2ncncc2-c2ccoc2)cc1	1.5%[2.29 µM]	.	.
COc1ccccc1N1CCN(S(=O)(=O)c2c(C)ccc3nsnc23)CC1	0.9%	2.87*	>76.9
N#CC(=C(/N)Sc1ccccc1N)/C(C#N)=C(/N)Sc1ccccc1N	0.9%	.	.
COc1ncc2nc(-c3cccs3)c(=O)n(-c3ccccc3)c2n1	0.7%[11.4 µM]	.	.
Cc1cc(NC(=O)c2ccccc2)sc1C	12.6µM*	.	.
COCn1c2ccccc2c2nnc(C(C)=O)nc21	1.0%[11.4 µM]	.	.
Clc1ccc(CSCCc2ccncc2)cc1Cl	1.3%[11.4 µM]	.	.
O=C(Cc1cccs1)Nc1ccc(C(=O)O)cc1	1.8%	>57	>76.9
COc1ccc(-c2nc3cnc(OC)nc3n(C3CC3)c2=O)cc1	-0.6%[11.4 µM]	.	.
CO[C@@H](C(C)C)[C@@H](C)[C@@H]1OC(=O)C[C@@H]1O	1.7%[11.4 µM]	.	.
COCCn1c(=O)c(-c2ccc(Cl)cc2)nc2cnc(Nc3ccccc3)nc21	0.6%[11.4 µM]	.	.
Cc1cc(N2CCN(C(=O)c3ccco3)CC2)n2ncc(-c3ccccc3)c2n1	-21.5%	>57	i
CC(C)c1ccc2oc(-c3ccc(N)cc3)nc2c1	1.26µM*	.	.
COc1ccc(O[C@H]2C=C[C@@H](c3ccccc3)O[C@H]2CO/N=C2/c3cc(OC)ccc3O[C@@H](c3cccc(OC)c3)[C@H]2O)cc1	0.3%[11.4 µM]	.	.
CN(C)c1ccc(NC(=O)c2sc(SCC(=O)Nc3nccs3)nc2N)cc1	3.98µM*	10*	.
CC(C)(C)NC(=O)c1ccccc1-c1nc(-c2ccccc2Cl)no1	20µM*	.	>76.9
C=C1CC[C@@H](O)C/C1=C/C=C1\CCC[C@]2(C)[C@@H]1CC[C@H]2[C@@H](C)CCCC(C)C	2.5%[11.4 µM]	.	.
O=C(O)c1ccccc1NS(=O)(=O)c1ccccc1C(F)(F)F	0.5%	>57	>76.9
Cc1noc(C)c1C(=O)N1CCC2(CCCN(c3ccccn3)C2)CC1	1.5%[11.4 µM]	.	.
COC(=O)C/C=C\[C@@H](C)[C@@H](/C=N\O[C@@H](C)c1cn([C@H]2COC[C@H]2O)nn1)NS(=O)(=O)c1ccc(C)cc1	0.1%[11.4 µM]	.	.
CN(C)c1ccc(C(=C2C=CC(=[N+](C)C)C=C2)c2c(O)c(S(=O)(=O)O)cc3cc(S(=O)(=O)O)ccc23)cc1	3.16µM*	.	.
CC(=O)OC[C@@H]1O[C@H](C/C=N\O[C@@H](C)c2cn([C@H]3COC[C@H]3O)nn2)C=C[C@@H]1OC(C)=O	0.9%[11.4 µM]	.	.
COC(=O)N1CCC2(CCCN(c3ccc(-c4ccccc4)cc3)C2)CC1	-1.0%[11.4 µM]	.	.
COc1ccc(C(=O)NCc2nc3ccccc3[nH]2)cc1OC	0.8%	.	.
CCCOC(=O)C1[C@H]2C(=O)N(C(C)c3ccc(OC)cc3)C[C@]23C=C[C@H]1O3 (some centres not stated)	1.7%	>57	12.8*
CCNc1ncc2nc(-c3cc(F)cc(F)c3)c(=O)n(-c3ccccc3)c2n1	0.6%[11.4 µM]	.	.
